# Cruzain inh noDet: inhibitors of Trypanosoma cruzi cruzain without detergent. P25779. AID 1476. purified cruzain, Z-FR-AMC fluorescence, no detergent. Potency, µM, for the others: max response, negative = inhibition, most hits filed as inhibitors. hit rate 2.3% among 200,000;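 also: plate controls were enzyme without inhibitor for no effect and buffer without enzyme for full effect; nearly all actives have a fitted effect of over 40% in size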
# Target sequence (P25779 123-467 limits assumed): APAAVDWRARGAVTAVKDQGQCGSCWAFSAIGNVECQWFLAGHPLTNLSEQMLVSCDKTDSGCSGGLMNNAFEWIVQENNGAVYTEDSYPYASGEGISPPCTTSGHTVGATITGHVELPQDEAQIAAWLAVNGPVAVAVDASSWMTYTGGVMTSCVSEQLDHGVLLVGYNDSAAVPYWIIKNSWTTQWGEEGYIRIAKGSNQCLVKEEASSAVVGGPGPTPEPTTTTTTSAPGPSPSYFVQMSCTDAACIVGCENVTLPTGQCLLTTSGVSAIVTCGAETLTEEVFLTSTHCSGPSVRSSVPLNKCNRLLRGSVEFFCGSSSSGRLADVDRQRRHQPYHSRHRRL
#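 Purified cruzain at 1.5 nM, pre-incubated 15 min with compound at room temperature in 100 mM sodium acetate pH 5.5, 5 mM DTT, 0.00005% Triton X-100. Reaction started with 2 uM Z-FR-AMC; AMC fluorescence increase over 60 s gives rate.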
# Cruzain Triton: blocks cruzain activity in presence of Triton detergent | Potency, µM, for inactives: max response, negative = inhibition, actives largely listed as inhibitors | P25779 | hit rate 0.43% among 200,000 | AID 1478 | purified cruzain, Z-FR-AMC fluorescence, 0.01% Triton;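 also: plate controls were neutral wells for no effect and buffer without enzyme for full effect; nearly all actives have a fitted effect of over 40% in size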
#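 Enzyme 1.5 nM, Z-FR-AMC 2 uM, NaOAc 100 mM pH 5.5, DTT 5 mM, Triton X-100 0.01%; 15 min RT compound preincubation; kinetic ex360/em450, 60 s delta.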
# * = called active by the depositor; ? = inconclusive; ! = repeats disagree. An excerpt weighted towards active compounds, which were near 2.6% of everything screened. Calls follow the shape of the dose curve; as a rule, active = well fitted curve in the direction sought with a large enough effect; inconclusive = small, poorly fitted or top-dose-only effect, or another doubt; inactive = no such curve, though single readings can be large; an effect the other way counts as inactive or inconclusive. Potency is read from the fitted curve at half-maximal effect.
SMILES,Cruzain inh noDet,Cruzain Triton
COc1ccc(NC(=O)CSc2nc(-c3cc(OC)c(OC)c(OC)c3)[nH]c2-c2ccc(F)cc2)cc1,?,-6.2%
N#C/C(=C/c1ccc(-c2ccccc2)o1)c1nc(-c2cccs2)cs1,7.94µM*,-10.1%
Nc1cnn([C@@H]2O[C@H](CO)[C@@H](O)[C@H]2O)c(=O)n1,-2.3%,5.0%
N#Cc1cccc(CS(=O)(=O)c2ccccc2)c1,-1.9%,1.2%
O=C(CCc1ccccc1)NC(NC(=S)Nc1ccc(Br)cc1)C(Cl)(Cl)Cl (stereo not given),10µM*,3.7%
CSCC[C@H](NC(=O)COc1ccc(Cl)cc1)c1nc2ccccc2[nH]1,12.6µM*,7.08µM*
CN(C)c1cccc(C(=O)OC(C(=O)Nc2ccc(Cl)cc2C(F)(F)F)c2ccccc2)c1 (stereo not given),?,-10.7%
Cc1onc(-c2ccc(Br)cc2)c1C(=O)Nc1ccc(Br)cc1F,-27.1%,0.2%
Cc1ccc(CCNC(=O)c2cc3c(s2)-c2ccccc2OC3)cc1,12.6µM*,-2.4%
Cc1ccc(-n2ncc3c(=O)[nH]c(SCC(=O)N4CCOCC4)nc32)cc1,-11.3%,0.9%
CN(C)c1cccc2c(C=C(C#N)C#N)ccc(N(C)C)c12,20µM*,20µM*
COc1ccc(OC)c(Nc2sc(C(=O)c3ccccc3)c(N)c2S(=O)(=O)c2ccccc2)c1,7.94µM*,-1.6%
Cc1ccc2oc(=O)c3cc(C(=O)NCCCOC(C)C)sc3c2c1,-1.3%,0.7%
Cc1ccccc1C(=O)Nc1sc2c(c1C(=O)N1CCCCC1)CCC(C)C2 (stereo not given),-1.6%,-6.9%
O=C(CSc1ccccc1)Nc1nc2ccccc2[nH]1,-2.7%,-7.2%
O=C(Nc1nc2ccc(Cl)cc2s1)c1ccco1,?,-3.2%
O=C(CN1C(=O)C2CC=CCC2C1=O)Nc1nnc(SCc2ccc(Cl)cc2)s1 (stereo not given),-19.7%,-3.0%
CCOc1ccc(CNC(=O)CCC(=O)N2CC3CCCN3c3ccccc32)cc1 (stereo not given),2.7%,-3.2%
COc1ccc(/C=C2/C(=O)N(Cc3ccccc3)N=C2C)cc1,1.1%,0.0%
COc1ccc(NC(=O)CSc2nc(-c3ccccc3)cc(-c3cc(OC)c(OC)c(OC)c3)c2C#N)c(OC)c1,-3.4%,-1.4%
CCOC(=O)Nc1ccc2c(c1)Nc1ccccc1S2,25.1µM*,-11.3%
COc1cccc(-c2cc(C(=O)Nc3ccc(F)cc3)[nH]n2)c1,?,-0.7%
C/C(=N\NC(=O)c1ccncc1)c1ccc2ccccc2c1O,-5.8%,-0.3%
CN(C)S(=O)(=O)c1ccc(C(=O)Nc2cc(S(=O)(=O)Nc3ccccc3Cl)ccc2N2CCCCC2)cc1,25.1µM*,-4.7%
COC(=O)[C@@H]1C[C@H]2CC[C@H](O)C[C@H]2N1Cc1c(F)cccc1Cl,-0.5%,-1.4%
SMILES,Cruzain inh noDet,Cruzain Triton
COc1cccc(CCNC(=O)c2cnc3sc(N4CCCC4)nn3c2=O)c1,0.9%,-0.7%
COc1ccc(-c2nc3nc(C)cc(Nc4cccc(C(F)(F)F)c4)n3n2)cc1,25.1µM*,-0.9%
CCOCCc1nn2c(=O)cc(COC(=O)c3ccccc3Br)nc2s1,14.2%,-4.3%
Cc1ccc(-c2nnc(Nc3cccc(Cl)c3)c3ccccc23)cc1S(=O)(=O)N1CCCCC1,7.94µM*,-2.3%
Cc1csc(NC(=O)CSc2nnc(NC(=O)COc3ccccc3)s2)n1,7.94µM*,2.4%
O=C(Nc1cc(Cl)ccc1Cl)c1ccc(-c2ccccc2)cc1,-16.9%,-5.7%
Cc1cccc(NS(=O)(=O)c2ccc3[nH]c4c(c3c2)CCCCCC4)c1,-3.6%,-4.7%
CCOC(=O)c1ccc(N2CCN(c3cccc(Cl)c3)CC2)c(NC(=O)Nc2ccc(Cl)cc2)c1,3.98µM*,0.6%
CCc1c(C)nc2nncn2c1NCc1ccccc1,-2.2%,-3.0%
CCOC(=O)c1ccc(N2CCN(c3ccccc3F)CC2)c(NC(=O)Nc2ccccc2)c1,?,-2.7%
Cc1ccc(-c2[nH]nc(N)c2N=Nc2cccc(Cl)c2C)cc1,?,-2.6%
Nc1nc(NC(=O)c2cccc(S(=O)(=O)N3CCCCCC3)c2)nc(-c2ccccc2)n1,20µM*,-0.3%
O=c1c2cc3c(cc2n(Cc2cccc(F)c2)c(=O)n1Cc1nc(-c2ccccc2)no1)OCO3,-23.5%,0.0%
Cc1cc(=O)oc2cc(OCc3ccc(C(=O)N4CCN(c5ccccc5)CC4)cc3)ccc12,-28.1%,-5.0%
Cc1cn(C)c(CC(=O)Nc2ccc(F)cc2Cl)c1C(=O)O,-13.7%,0.0%
COc1cc2ccccc2cc1C(=O)N1CCN(c2nc3c(F)cc(F)cc3s2)CC1,-28.0%,-21.3%
Cc1nn(-c2nc3ccccc3s2)c(N)c1Sc1ccc(F)cc1,12.6µM*,7.0%
CCCN(CCC)S(=O)(=O)c1ccc(C(=O)Nc2cc3oc4ccccc4c3cc2OC)cc1,15.8µM*,-10.1%
C1CCN(CC[C@@H]2CCCCN2)CC1,-8.6%,3.1%
CCc1ccc2nc(N3CCN(C(=O)c4ccco4)CC3)sc2c1,10.7%,-5.0%
CCOC(=O)c1[nH]c(C)c(CCC(=O)Nc2ccccc2C(=O)OC)c1C,9.4%,0.1%
